HDAC3 inhib: blocks human histone deacetylase 3. inhibition, % at 8.3 µM. AID 2718. 0.15% of 320,000 active. recombinant HDAC3, fluorogenic peptide/trypsin coupled, fluorescence; in the data active means inhibition above about 26%, passing the limit was not always enough
Target sequence (O15379 whole entry, looked up): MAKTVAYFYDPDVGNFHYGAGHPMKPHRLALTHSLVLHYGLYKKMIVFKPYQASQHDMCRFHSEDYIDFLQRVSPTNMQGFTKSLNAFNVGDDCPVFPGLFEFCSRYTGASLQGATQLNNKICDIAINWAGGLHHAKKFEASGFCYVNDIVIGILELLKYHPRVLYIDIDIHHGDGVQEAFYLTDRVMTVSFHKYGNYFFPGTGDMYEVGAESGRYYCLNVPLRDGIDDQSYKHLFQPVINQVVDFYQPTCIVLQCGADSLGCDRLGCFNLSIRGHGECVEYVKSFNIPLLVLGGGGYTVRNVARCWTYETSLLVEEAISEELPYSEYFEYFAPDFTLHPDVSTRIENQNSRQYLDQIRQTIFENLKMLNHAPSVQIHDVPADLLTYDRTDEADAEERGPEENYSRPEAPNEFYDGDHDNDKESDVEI
Mot1-301 SUMO: SUMOylation pathway inhibition by Mot1-301 growth rescue; AID 2716; 1% of 320,000 active; growth rescue, % at 18.8 µM; S. cerevisiae Mot1-301 growth rescue, ATP luminescence, 38.5C; percent above DMSO median, 100 means doubled;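 active means every valid replicate shows activation above 250% relative to neutral control wells; inactive means the rest, any valid replicate at or below 250%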;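 further: OY570 slx delta 5 strain wells were the positive control but not used for scaling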
PvdQ acylase: blocks Pseudomonas aeruginosa PvdQ acylase activity; purified PvdQ acylase, fluorescence plate reader; inhibition, % at 10 µM; 0.063% of 340,000 active; AID 488965; in the data active means inhibition above about 30%, passing the limit was not always enough;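 further: 0% = vehicle neutral wells and 100% = reference inhibitor wells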
JMJD2C inh: inhibitors of human GASC-1 (JMJD2C) demethylase; Q9H3R0; GST-JMJD2C(1-420) H3K9me3 demethylation, DELFIA europium; inhibition, % at 2.35 µM; 0.069% of 330,000 active; AID 2099;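 active means more than half of a compound's replicate wells show inhibition beyond 50%, single wells judged on their own value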;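 further: signal counts dimethyl H3K9 product captured on neutravidin plate; 0% = median of DMSO wells and 100% = 0.3 times that DMSO median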
PHOSPHO1 block: inhibitors of human PHOSPHO1 phosphatase | inhibition, % at 13.3 µM | Q8TCT1 | recombinant PHOSPHO1, absorbance phosphatase assay | 1.1% of 290,000 active; in the data active means inhibition above about 60%
pCIP destab: lowers stability of the mouse p/CIP coactivator protein | 0.01% of 290,000 active | decrease of EGFP signal, % at 10 µM | Q05BA5 | F442A p/CIP-EGFP cells, EGFP fluorescence, 16 h;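 active means EGFP signal decrease of at least 30% at 10 µM or well 3 SD below plate mean, unless failing retest; inactive means the rest, including hits failing retest or dose response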
Yeast Mot1 SUMO: SUMO pathway inhibitors in yeast Mot1-301 growth; shares compounds with Mot1-301 SUMO; S. cerevisiae Mot1-301 galactose growth, ATP luminescence, 24 h; -100 = growth of slx-deleted rescue strain; growth activity, percent, % at 42 µM; 2,300 tested, under 10 active; AID 493004;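 active means Signal drops as the depositor expects, and the fitted half-maximal dose is no more than ten times the top valid tested dose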;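 further: more negative values mean stronger growth rescue toward the control strain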
Numbers without * were called inactive; x = no result shown; + = active, no number. Sampled rows, rich in hits. Any-hit rate of the full collection: about 2.2%.

SMILES	HDAC3 inhib	Mot1-301 SUMO	PvdQ acylase	JMJD2C inh	PHOSPHO1 block	pCIP destab	Yeast Mot1 SUMO
O=c1[nH]c(CN2CCN(CCO)CC2)nc2ccccc12	-2	587*	-17	3	5	5	0
CN(C)c1cccc(C(=O)Nc2cc(C(F)(F)F)ccc2-n2cnc3ccccc32)c1	x	400*	4	41	2	-7	0
CCN(CC)S(=O)(=O)c1ccc(OC)c(NC(=O)CSc2cc(C)ccc2C)c1	-17	-13	-14	-3	3	-1	x
CNC(=O)COC(=O)c1cc(-c2ccco2)nc2ccccc12	-3	+	-6	15	-2	-10	0
COc1cccc(C(C(=O)NC2CCCC2)N(C(=O)c2ccco2)c2ccc(C(C)=O)cc2)c1OC (stereo not drawn)	0	-4	-10	5	36	-2	x
Cc1ccc(CNC(=O)CN2CCN(c3ccc(F)cc3)CC2)cc1	2	4	-15	1	4	1	x
Cc1ccc(S(=O)(=O)NC2CCCCCCC2)cc1	3	454*	-14	-7	14	-5	1
CC1CCCC(NC(=O)CSC2=Nc3ccccc3C3CC=NN23)C1C (stereo not drawn)	0	39	-5	-3	x	x	x
CC1CCCC(C)N1C(=O)Cc1ccccc1 (stereo not drawn)	-5	383	10	1	2	-6	x
CN(C)c1ccc(C(=O)N2CCCC(CCC(=O)N3CCN(c4ccccn4)CC3)C2)cc1 (stereo not drawn)	x	554*	-8	-3	33	2	0
N[C@@H](Cc1ccc(O)c(I)c1)C(=O)O	-3	640*	x	x	50	-9	0
Cc1cc(=O)n2[nH]c(-c3cccnc3)nc2n1	-1	8	x	-111	-2	-6	x
COc1ccccc1OCC(=O)N1CCC2(CC1)CC(=O)c1ccccc1O2	-11	179	-6	0	x	x	x
Cc1ccc(-c2nc3c(=O)n(C)c4ccccc4c3o2)cc1	-13	-6	-3	16	10	-2	x
Cn1cc(C(=O)N2CCCC(Nc3ccc(F)cc3)C2)c2ccccc21 (stereo not drawn)	3	662*	-15	-4	22	-12	1
CC(C(=O)Nc1cccnc1)C1Sc2ccccc2NC1=O (stereo not drawn)	4	-8	-9	11	24	-1	x
CCN(CC)C(=O)Cn1cc(S(=O)(=O)CC(=O)NCCc2ccc(OC)c(OC)c2)c2ccccc21	x	384*	-10	8	-17	9	-1
CCn1c(COc2ccc(C)cc2)nnc1SCC(=O)C(C)(C)C	-5	-19	-14	4	44	2	x
O=C(c1nc2ccc(Cl)cn2c1CN1CCC[C@H]1CO)N1CCCCCCC1	0	-15	-18	2	28	-7	x
CN(C)c1nc2c(c(=O)[nH]c(=O)n2C)n1CCOc1ccccc1	0	-8	-8	-1	34	-2	x
Cc1cc(C#Cc2c(-c3ccccc3)n(C)c3ccccc23)ccc1F	-4	716*	-6	-13	15	-6	0
COc1cccc(Cn2cnc3c(N)c(C)c(C)cc32)c1	-1	-5	9	-19	45	-1	x
O=C(O)C1CCCN1S(=O)(=O)c1cccc2nsnc12 (stereo not drawn)	-4	-9	16	-4	28	-19	x
COc1ccc(OCc2nn3c(-c4cccc(OC)c4)nnc3s2)cc1	1	297	-10	14	18	-13	x
CCn1c(SCC(=O)Nc2cccc(NC(=O)c3ccco3)c2)nnc1-c1cccs1	-3	-1	-2	4	24	-19	x
CC(C)CCNC(=O)Nc1ccc2c(c1)N(C)C(=O)CS2	2	+	12	-10	2	5	0
CC(Oc1ccccc1)C(=O)Nc1ccccc1O (stereo not drawn)	-6	568*	-10	5	5	9	1
CC(C)CCNC(=O)C1CCC(CNc2c(N3CCCC3)c(=O)c2=O)CC1 (stereo not drawn)	8	311	-5	2	4	-10	x
